Test [1] deals with ATP-dependent translocase ABCB1 (Homo sapiens) (UniProt P08183). Briefly: P-glycoprotein substrate transport blockade – cell-based (AID 377; in the data active = fluorescence slope change above about 50%). As to conditions: MDR1-expressing cells, fluorescent substrate accumulation slope; stronger effect = higher value; concentration not given here.
A short description of test [2]: compounds altering viability of human ES cells (AID 493140; call rule not given here;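 note: cells exposed to compounds for four days before counting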). As to conditions: human embryonic stem cell survival screen; stronger effect = higher value.
A short description of test [3]: P. berghei load reduction in hepatocytes – cell-based, HepG2, luciferase luminescence, HepG2 viability, primary screen (AID 624349; in the data active = parasite load remaining mostly below about 12%, no sharp cut-off; inactive = mostly above about 10%;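 note: 100% = mean of DMSO negative control wells on the same plate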). As to conditions: P. berghei liver stage in HepG2, luciferase luminescence, concentration not given here; parasite load remaining: stronger effect = lower value; viability: measured here: HepG2 viability without parasites.
Test [4] can be described thus: Wnt pathway potentiators raising nuclear beta-catenin – imaging, WNT3A-conditioned medium, mouse C2C12, NPC library, primary screen (AID 1117326; in the data active = nuclear beta-catenin stimulation mostly above about 4.2%, no sharp cut-off; inactive = mostly below about 10%). As to conditions: stronger effect = higher value.
Test [5] is described as follows: stimulators of insulin release from INS-1E, primary screen, cell-based, 5 mM glucose, NPC library (AID 1117329;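 active = compound raises insulin release from rat beta cells at 5 mM glucose, no numeric limit stated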). As to conditions: rat INS-1E insulin secretion, at 10 µM, stronger effect = higher value.
The nature of test [6]: growth inhibition of GSK3B-pretreated HCT116 cells – cell-based, CellTiter-Glo, 0.2 to 20 µM (AID 1117336;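 active = compounds lowering colon cancer cell viability after pretreatment blocking the GSK3B kinase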). As to conditions: HCT116 viability after GSK3B inhibitor, at 20 µM, stronger effect = higher value.
The nature of test [7]: inhibition of endothelial tube formation, primary screen, imaging, VEGF stimulated, CD31 staining, tube area, NPC library (AID 1117340;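 active = compound that reduces growth-factor-driven endothelial tube area in a mixed cell culture, no cutoff stated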). As to conditions: VEGF-stimulated ADSC/ECFC co-culture, at 10 µM, stronger effect = higher value.
A short description of test [8]: GLP1 release stimulators, primary, NCI-H716, NPC library (AID 1117341;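 active = compound raises GLP1 secretion from the human gut endocrine cells, with no numeric limit stated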). As to conditions: NCI-H716 cells, at 10 µM, stronger effect = higher value.
Test [9] is described as follows: HCT116 colon cancer cell growth inhibition, primary screen, CellTiter-Glo luminescence, NPC library (AID 1117342;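 active = compounds that lower survival of HCT116 colon cancer cells in the luminescence readout, no numeric limit stated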). As to conditions: at 20 µM (top of the series).
A short description of test [10]: reduced SW480 viability measured with CellTiter-Glo, NPC library, primary (AID 1117343;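 active = compounds that lower viability of the colon cancer cells in the luminescence readout, with no numeric limit stated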). The following applies: CellTiter-Glo luminescence; at 20 µM (top of the series) unless noted.
Test [11] in a line: NPC library primary testing for decreased DLD-1 cell viability via CellTiter-Glo (AID 1117346;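 active = compounds that lower survival of DLD-1 colon cancer cells in the luminescence readout, no cutoff given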). As to conditions: DLD-1 viability, CellTiter-Glo luminescence; at 20 µM (top of the series).
A short description of test [12]: viability loss with induced miR-34 in A549 – imaging, A549 dox-inducible miR-34, nuclei and caspase counts, primary screen (AID 1347080). As to conditions: A549 miR-34 inducible, Hoechst nuclei count, 48 h.
Test [13] is described as follows: MELAS cybrid and Rieske KO viability enhancers – cell-based, MELAS cybrids, Rieske KO mouse fibroblasts, CellTiter-Glo, primary screen (AID 1508586;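 active = mean z-score across replicates of 1.96 or higher in either the MELAS or the Rieske mutant cell line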;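 note: z relative to plate mean and SD of compound and empty wells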). As to conditions: low glucose.
The nature of test [14]: galactose survival enhancers in mitochondrial complex I cybrids – cell-based, galactose medium, ATP luminescence, primary screen (AID 1645843;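 active = z-score of at least 1.8 in each of two replicates, scored against plate mean and spread of sample wells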;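 note: positive z means more ATP and so rescue of galactose-driven cybrid death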). The following applies: complex I mutant cybrid cells, 72 h, stronger effect = higher value.
Test [15] has as its target NAD(+) hydrolase SARM1 (Homo sapiens) (UniProt Q6SZW1). Briefly: blocking NAD cleavage by SARM1 SAM-TIR – cell lysate, NAD-Glo luminescence (AID 1508614;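 active = compound whose remaining NAD level is above about 45 nM, limit read from the data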;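 note: higher remaining NAD means stronger inhibition of SARM1 NADase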). As to conditions: SAM-TIR HEK293T lysate NADase, at 1 µM, stronger effect = higher value.
Test [16] addresses Mitogen-activated protein kinase 7 (Homo sapiens) (UniProt Q13164). Description: Gal4-ERK5 driven luciferase induction – cell-based, HTS, primary screen (AID 1508626;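 active = luciferase signal above three times the same-plate solvent-only control wells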;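 note: luciferase driven by Gal4-ERK5 fusion binding five Gal4 sites before minimal TATA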). As to conditions: HeLa Gal4-ERK5 transactivation, 18 h, at 5 µM, stronger effect = higher value.
[17] abbreviates: stronger effect = lower value, cell number ratio, induced over uninduced.
[18] abbreviates: measured here: relative caspase fold change +Dox/-Dox.
[19] abbreviates: measured here: total cells with miR-34 induction, stronger effect = lower value.
Where [20] appears, read: measured here: total cells without miR-34 induction.
Setting [21] is: MELAS cybrid survival, CellTiter-Glo 48 h, stronger effect = higher value.
The mark [22] stands for this setting: Rieske KO mouse fibroblast survival, CellTiter-Glo 72 h.

Each structure is given as a SMILES string. Where “and” joins values, the source holds several entries; their conditions need not be identical. Equal entries are not always repeated. Results filed as inconclusive are left out. Calls of active or inactive are those of the source.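 Rule for the calls, unless noted: active = compounds whose cell count with miR-34 switched on is under 0.7 times the count with it off; inactive = the rest.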

ATP-dependent translocase ABCB1 (Homo sapiens), sequence (P08183 whole entry, looked up): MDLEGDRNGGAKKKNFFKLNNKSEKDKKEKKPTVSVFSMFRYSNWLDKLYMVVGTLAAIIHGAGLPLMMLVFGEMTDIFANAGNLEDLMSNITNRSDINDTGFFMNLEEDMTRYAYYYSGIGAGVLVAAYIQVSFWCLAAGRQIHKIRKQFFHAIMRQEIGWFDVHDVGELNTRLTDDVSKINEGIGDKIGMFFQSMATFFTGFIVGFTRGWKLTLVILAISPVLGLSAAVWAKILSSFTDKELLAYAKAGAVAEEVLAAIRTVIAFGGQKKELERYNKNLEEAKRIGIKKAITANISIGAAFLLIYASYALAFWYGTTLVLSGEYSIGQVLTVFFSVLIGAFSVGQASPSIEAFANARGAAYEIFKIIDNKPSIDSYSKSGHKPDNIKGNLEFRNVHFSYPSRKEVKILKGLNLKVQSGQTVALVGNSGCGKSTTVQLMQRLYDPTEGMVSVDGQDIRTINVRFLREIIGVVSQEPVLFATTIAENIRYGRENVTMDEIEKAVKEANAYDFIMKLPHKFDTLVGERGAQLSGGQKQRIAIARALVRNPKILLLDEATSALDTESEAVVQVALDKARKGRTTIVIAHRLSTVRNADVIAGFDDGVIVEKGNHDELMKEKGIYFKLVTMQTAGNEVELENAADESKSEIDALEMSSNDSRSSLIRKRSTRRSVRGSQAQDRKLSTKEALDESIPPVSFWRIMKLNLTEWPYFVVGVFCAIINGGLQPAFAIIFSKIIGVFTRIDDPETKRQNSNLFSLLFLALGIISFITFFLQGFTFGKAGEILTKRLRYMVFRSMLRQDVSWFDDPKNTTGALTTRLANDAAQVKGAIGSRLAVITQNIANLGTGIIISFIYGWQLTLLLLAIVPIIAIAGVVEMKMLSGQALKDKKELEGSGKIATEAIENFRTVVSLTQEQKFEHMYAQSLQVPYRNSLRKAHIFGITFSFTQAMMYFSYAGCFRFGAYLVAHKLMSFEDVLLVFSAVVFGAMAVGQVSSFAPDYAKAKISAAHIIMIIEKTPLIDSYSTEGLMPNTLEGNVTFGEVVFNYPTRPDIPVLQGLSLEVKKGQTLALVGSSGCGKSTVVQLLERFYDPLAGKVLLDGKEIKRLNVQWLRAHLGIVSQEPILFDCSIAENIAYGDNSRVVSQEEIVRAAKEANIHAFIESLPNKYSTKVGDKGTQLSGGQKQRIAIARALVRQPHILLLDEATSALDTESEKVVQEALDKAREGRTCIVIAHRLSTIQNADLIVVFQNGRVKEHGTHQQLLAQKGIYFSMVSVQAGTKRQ
NAD(+) hydrolase SARM1 (Homo sapiens), sequence (Q6SZW1 whole entry, looked up, the tested form may be a part): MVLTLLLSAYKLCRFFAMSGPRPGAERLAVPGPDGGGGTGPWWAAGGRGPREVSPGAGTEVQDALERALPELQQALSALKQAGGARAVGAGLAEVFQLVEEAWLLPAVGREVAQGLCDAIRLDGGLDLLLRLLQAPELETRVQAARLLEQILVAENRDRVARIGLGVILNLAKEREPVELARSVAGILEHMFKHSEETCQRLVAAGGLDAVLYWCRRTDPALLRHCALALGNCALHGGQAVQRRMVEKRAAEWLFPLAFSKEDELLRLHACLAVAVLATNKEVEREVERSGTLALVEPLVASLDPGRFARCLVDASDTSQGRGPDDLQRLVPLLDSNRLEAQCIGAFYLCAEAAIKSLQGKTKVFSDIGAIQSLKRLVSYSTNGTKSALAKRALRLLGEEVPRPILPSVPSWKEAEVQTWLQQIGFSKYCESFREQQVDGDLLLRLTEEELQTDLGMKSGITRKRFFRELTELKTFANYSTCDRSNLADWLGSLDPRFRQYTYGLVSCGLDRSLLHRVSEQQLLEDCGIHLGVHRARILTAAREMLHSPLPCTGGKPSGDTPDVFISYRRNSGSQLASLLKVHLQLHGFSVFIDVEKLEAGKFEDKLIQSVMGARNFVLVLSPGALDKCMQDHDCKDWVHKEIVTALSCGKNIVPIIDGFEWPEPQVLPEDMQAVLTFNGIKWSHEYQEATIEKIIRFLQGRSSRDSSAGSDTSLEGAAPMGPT
Mitogen-activated protein kinase 7 (Homo sapiens), sequence (Q13164 whole entry, looked up, the tested form may be a part): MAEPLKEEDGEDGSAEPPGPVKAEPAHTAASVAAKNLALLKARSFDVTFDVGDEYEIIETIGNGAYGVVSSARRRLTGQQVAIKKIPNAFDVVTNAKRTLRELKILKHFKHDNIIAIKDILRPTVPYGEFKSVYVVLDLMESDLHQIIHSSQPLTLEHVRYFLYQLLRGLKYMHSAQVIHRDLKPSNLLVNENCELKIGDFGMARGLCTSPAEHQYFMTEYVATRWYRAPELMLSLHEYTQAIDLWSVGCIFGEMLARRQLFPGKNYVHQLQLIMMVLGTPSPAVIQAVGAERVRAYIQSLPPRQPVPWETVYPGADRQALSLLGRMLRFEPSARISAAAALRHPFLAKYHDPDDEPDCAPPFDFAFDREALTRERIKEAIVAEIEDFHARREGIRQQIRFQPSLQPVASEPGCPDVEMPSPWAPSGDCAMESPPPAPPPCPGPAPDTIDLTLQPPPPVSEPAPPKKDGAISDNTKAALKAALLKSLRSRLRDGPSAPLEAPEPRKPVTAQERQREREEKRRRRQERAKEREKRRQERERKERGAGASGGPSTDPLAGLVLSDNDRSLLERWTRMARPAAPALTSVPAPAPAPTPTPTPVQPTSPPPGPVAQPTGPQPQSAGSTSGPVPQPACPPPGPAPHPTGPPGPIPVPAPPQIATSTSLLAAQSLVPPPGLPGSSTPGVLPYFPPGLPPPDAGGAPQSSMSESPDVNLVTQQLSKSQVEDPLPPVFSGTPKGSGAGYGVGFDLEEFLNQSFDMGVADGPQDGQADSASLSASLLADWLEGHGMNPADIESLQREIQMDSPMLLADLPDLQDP

Regarding `CCc1cccc(CC)c1NC(=O)CN(CC(=O)O)CC(=O)O`, in test [1], the fluorescence slope change is -10% (inactive). The survival in test [2] is 10.9 (inactive). Moreover, the parasite load remaining in test [3] is 77.8% (inactive) and 89.7% (inactive). For the same compound, in [3], the viability is 111% and 80.2%. Moreover, the nuclear beta-catenin stimulation was -0.2% (inactive) in [4] (at 10 µM) and 0.2% in test [4] (stimulation, at 2 µM). Moreover, the insulin secretion stimulation in test [5] was -1.7% (inactive). In addition, the viability decrease in test [6] was -8.7% (inactive). Besides, the tube area decrease in [7] is 7.4% (inactive). In test [8], the GLP1 secretion stimulation was -0.1% (inactive). For the same compound, in test [9], the inhibition of viability is 12% (inactive). The viability decrease (inhibition) was 39.7% (inactive) in test [10] and 1.77% (inactive) in [11]. The fold change in test [12] (setting [17]) is 0.877 (inactive); in test [12] (setting [18]) it was 1.63. In addition, the cell count in test [12] (setting [19]) was found to be 9160; in [12] (setting [20]), 10400. The values for the z-score in test [13] (setting [21]) and in test [13] (setting [22]) were 0.304 (inactive) and 0.0436, respectively.

In the case of `Cc1c(-c2ccccc2)oc2c(C(=O)OCCN3CCCCC3)cccc2c1=O`, the fluorescence slope change in [1] is 112% (active). The survival in [2] is 21.4 (inactive). Moreover, in [3], the parasite load remaining was 46% (inactive) and 89.3% (inactive). Besides, the viability in test [3] is 49.7% and 89.5%. For the same compound, the nuclear beta-catenin stimulation in test [4] (at 10 µM) is -2.4% (inactive); in test [4] (stimulation, at 2 µM), -1%. In addition, the insulin secretion stimulation in test [5] is 2.9% (inactive). The viability decrease in test [6] was -5.1% (inactive). Moreover, the tube area decrease in test [7] is 19.4% (inactive). For the same compound, the GLP1 secretion stimulation in test [8] was -5.1% (inactive). Moreover, the inhibition of viability in test [9] is 5.5% (inactive). Also, the viability decrease (inhibition) is 4.4% (inactive) in test [10] and -0.8% (inactive) in [11]. The fold change in test [12] (setting [17]) was 0.916 (inactive) and 1.06 (inactive); in test [12] (setting [18]) it was 1.01 and 0.699. For the same compound, the cell count in test [12] (setting [19]) is 8120 and 9090; in [12] (setting [20]), 8860 and 8560. In addition, the z-score is -0.232 (inactive) and 0.0828 (inactive) in test [13] (setting [21]); -0.166 and -0.00233 in test [13] (setting [22]).

As for `COc1ccccc1Oc1c(NS(=O)(=O)c2ccc(C(C)(C)C)cc2)nc(-c2ncccn2)nc1OCCO`, the parasite load remaining in [3] is 23% (inactive). For the same compound, the viability in [3] is 71%. Further, the nuclear beta-catenin stimulation is -2.1% (inactive) in [4] (at 10 µM) and 0.8% in [4] (stimulation, at 2 µM). Further, in [5], the insulin secretion stimulation is 7% (inactive). Further, the viability decrease in [6] was -5.8% (inactive). In addition, in test [7], the tube area decrease is 4.9% (inactive). Further, in [8], the GLP1 secretion stimulation was 0.2% (inactive). Also, the inhibition of viability in [9] is 12.9% (inactive). Besides, the viability decrease (inhibition) was 81.4% (active) in test [10] and 16.8% (inactive) in [11]. The fold change in test [12] (setting [17]) was 0.921 (inactive) and 0.93 (inactive) and 0.843 (inactive); in test [12] (setting [18]), 1.38 and 0.578 and 1.32. Moreover, the cell count in test [12] (setting [19]) was 8280 and 8370 and 9010; in [12] (setting [20]) it was 8980 and 9000 and 10700. The z-score in test [14] is 0.365 (inactive).

Take `OC[C@@H](O)[C@@H](O[C@@H]1O[C@H](CO)[C@H](O)[C@H](O)[C@H]1O)[C@H](O)[C@@H](O)CO`: the nuclear beta-catenin stimulation is 2% (inactive) in test [4] (at 10 µM) and 0.9% in test [4] (stimulation, at 2 µM). Also, the insulin secretion stimulation in test [5] was 2.3% (inactive). In test [6], the viability decrease is 22.6% (inactive). For the same compound, the tube area decrease in test [7] is -0.6% (inactive). Also, the GLP1 secretion stimulation in [8] is -0.5% (inactive). The inhibition of viability in test [9] is 6.7% (inactive). For the same compound, the viability decrease (inhibition) in test [10] was 20% (inactive); in test [11], 3.4% (inactive). Further, the fold change was 0.928 (inactive) in [12] (setting [17]) and 0.884 in [12] (setting [18]). The cell count amounted to 8700 in [12] (setting [19]) and 9370 in test [12] (setting [20]). The remaining NAD in test [15] is 10 nM (inactive). In test [16], the luciferase signal is 56 AU (inactive).

For the compound `O=C1NCCN1CCN1CCC(c2cn(-c3ccc(F)cc3)c3ccc(Cl)cc23)CC1`, the nuclear beta-catenin stimulation was 5.7% (inactive) in [4] (at 10 µM) and 0.1% in test [4] (stimulation, at 2 µM). Also, the insulin secretion stimulation in [5] was 5.2% (inactive). Further, in test [6], the viability decrease was 99.9% (active). In addition, the tube area decrease in test [7] is 100% (active). Besides, the GLP1 secretion stimulation in [8] was -1.3% (inactive). Further, in test [9], the inhibition of viability was 100% (active). Moreover, the viability decrease (inhibition) is 103% (active) in test [10] and 102% (active) in test [11]. Further, the z-score in [13] (setting [21]) was -0.903 (inactive); in [13] (setting [22]), 0.239.
